Experimental findings from PubChem BioAssay (NCATS) are described below.

The target in assay [1] is Cytochrome P450 1A2 (Homo sapiens) (UniProt P05177). The assay can be described thus: p450-cyp1a2 (AID 410; calls by dose curve; note: potency is the fitted concentration of half-maximal effect). In outline:
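Read-out is luminescence from luciferin produced by CYP1A2 demethylation of Luciferin-ME (100uM, at Km). Detection reagent stopped the 60 min NADPH-dependent reaction; signals were normalized to 57 uM furafylline.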

In assay [2] the target is Glucocorticoid receptor (Homo sapiens) (UniProt P04150). The assay can be described thus: GR-EFC Redistribution (AID 451; calls by dose curve; note: potency is the fitted concentration of half-maximal effect). Conditions: CHO-K1 GR-EFC translocation, beta-gal luminescence, 2 h. In outline:
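CHO-K1 cells expressing nuclear EA and GR-ED fragments of b-gal; compounds titrated up to 46 uM final, 2 h at 37 C. GR nuclear translocation read as complemented b-gal luminescence after 1 h RT detection.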

The target in assay [3] is Mitogen-activated protein kinase 10 (Mus musculus) (UniProt Q61831). The assay can be described thus: JNK3 AlphaScreen Assay (AID 530; active = well fitted curve in either direction with a large enough effect, not every such curve was filed as active;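 note: kinase came from lysate of stimulated human HepG2 cells; signal reports phosphorylation of biotinylated GST-cJun 1-79 at Ser73 with 10 µM ATP; series mostly up to about 57 µM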). The method in brief: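 HepG2 lysate (IL-1b/TNFa pre-activated) + biotin-GST-cJun 1-79 + anti-pSer73 cJun; cpd titration, 15 min RT; ATP 10 uM start; Tris pH 7.6, MgCl2, DTT, vanadate; beads in EDTA buffer; AlphaScreen.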
(Alpha assays give light when donor and acceptor beads are brought close together.)

Assay [4] has as its target 3',5'-cyclic-AMP phosphodiesterase 4B (Homo sapiens) (UniProt Q07343). The assay can be described thus: qHTS Assay for Inhibitors of PDE-IV (AID 607; active = well fitted activation curve with a large enough effect in the main read-out, with a control signal flat, not every such curve was filed as active). In outline: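 ACTOne HEK293 cells carry a modified cAMP-gated CNG channel and express endogenous PDE4; plated 1000 cells/well, compounds up to 22.9 uM final. Membrane-potential dye fluorescence (ex 535/em 590) was read; parental cells received 10 uM forskolin + 100 uM RO 20-1724.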
A general note: Quantitative high-throughput screening tests each substance at several concentrations.

Assay [5] concerns the target Cytochrome P450 2C9 (Homo sapiens) (UniProt P11712). The experiment in a line: qHTS Assay for Inhibitors and Substrates of Cytochrome P450 2C9 (AID 883). Note: nearly all actives have a fitted effect of over 60% in size. In outline:
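Signal: luciferase luminescence reporting luciferin produced by CYP2C9. Conditions: 10nM enzyme, Luciferin-H 100uM at KM, 25mM KPO4, 37C, 60 min NADPH-driven reaction. Reference: 57uM sulphaphenazole as 100% inhibition.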

In assay [6] the target is Cytochrome P450 2D6 (Homo sapiens) (UniProt P10635). The assay can be described thus: qHTS Assay for Inhibitors and Substrates of Cytochrome P450 2D6 (AID 891).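 Note: luciferin methyl ether substrate demethylated by CYP2D6 with NADPH regeneration; nearly all actives have a fitted effect of over 60% in size.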 In outline:
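Luminescent read-out of luciferin formed by 5 nM human CYP2D6 demethylating 30 uM Luciferin-ME EGE (Km level) over 60 min at room temperature after NADPH regeneration addition. Data normalized to full inhibition by 1.43 uM quinidine.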

Assay [7] has as its target Cytochrome P450 2C19 (Homo sapiens) (UniProt P33261). The assay can be described thus: qHTS Assay for Inhibitors and Substrates of Cytochrome P450 2C19 (AID 899). Note: nearly all actives have a fitted effect of over 60% in size. The method in brief: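 Signal comes from luciferase acting on luciferin released by CYP2C19-mediated hydroxylation of Luciferin-H EGE, 10uM (KM). Assay mix: 5nM enzyme, 50mM KPO4; 60 min at 37C with NADPH regeneration. Data normalized against 57uM ketoconazole.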

Unmarked numbers belong to inactive results. Inconclusive results are not listed. Active and inactive are the calls of the source. Unless noted, calls come from the whole dose curve; as a rule, active = well fitted inhibition curve with a large enough effect; inconclusive = small, poorly fitted or top-dose-only effect; inactive = no such curve, though single readings can be large or run the other way. Bounds are passed on as bounds.

Sequence of Cytochrome P450 2C9 (Homo sapiens) (P11712 whole entry, looked up): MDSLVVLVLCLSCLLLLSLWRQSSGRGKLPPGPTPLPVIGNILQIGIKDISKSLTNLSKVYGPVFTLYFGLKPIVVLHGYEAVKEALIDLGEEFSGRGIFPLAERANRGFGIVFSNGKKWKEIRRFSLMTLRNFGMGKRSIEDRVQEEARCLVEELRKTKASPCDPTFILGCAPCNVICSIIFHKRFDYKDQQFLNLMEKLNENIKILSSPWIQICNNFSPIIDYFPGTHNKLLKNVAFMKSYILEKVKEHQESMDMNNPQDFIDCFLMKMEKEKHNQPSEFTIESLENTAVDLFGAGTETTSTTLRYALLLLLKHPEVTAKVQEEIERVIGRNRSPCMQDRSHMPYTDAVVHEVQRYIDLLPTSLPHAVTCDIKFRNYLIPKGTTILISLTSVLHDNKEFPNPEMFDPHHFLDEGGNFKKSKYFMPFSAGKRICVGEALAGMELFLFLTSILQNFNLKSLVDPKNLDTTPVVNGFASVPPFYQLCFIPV
Sequence of Cytochrome P450 2C19 (Homo sapiens) (P33261 whole entry, looked up): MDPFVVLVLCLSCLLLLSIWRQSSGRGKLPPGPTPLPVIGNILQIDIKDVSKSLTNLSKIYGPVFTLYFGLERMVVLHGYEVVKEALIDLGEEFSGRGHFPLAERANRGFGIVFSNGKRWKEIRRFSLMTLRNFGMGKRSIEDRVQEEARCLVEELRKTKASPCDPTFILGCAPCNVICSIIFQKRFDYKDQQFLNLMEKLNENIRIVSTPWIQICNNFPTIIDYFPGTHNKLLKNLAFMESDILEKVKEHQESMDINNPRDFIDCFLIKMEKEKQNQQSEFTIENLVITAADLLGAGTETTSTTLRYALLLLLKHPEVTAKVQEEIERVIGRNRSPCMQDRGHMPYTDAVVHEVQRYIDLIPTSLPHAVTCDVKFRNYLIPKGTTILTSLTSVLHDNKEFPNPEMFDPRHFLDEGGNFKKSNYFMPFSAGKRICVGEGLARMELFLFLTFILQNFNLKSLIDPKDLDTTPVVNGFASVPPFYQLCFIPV
Sequence of Glucocorticoid receptor (Homo sapiens) (P04150 whole entry, looked up, the tested form may be a part): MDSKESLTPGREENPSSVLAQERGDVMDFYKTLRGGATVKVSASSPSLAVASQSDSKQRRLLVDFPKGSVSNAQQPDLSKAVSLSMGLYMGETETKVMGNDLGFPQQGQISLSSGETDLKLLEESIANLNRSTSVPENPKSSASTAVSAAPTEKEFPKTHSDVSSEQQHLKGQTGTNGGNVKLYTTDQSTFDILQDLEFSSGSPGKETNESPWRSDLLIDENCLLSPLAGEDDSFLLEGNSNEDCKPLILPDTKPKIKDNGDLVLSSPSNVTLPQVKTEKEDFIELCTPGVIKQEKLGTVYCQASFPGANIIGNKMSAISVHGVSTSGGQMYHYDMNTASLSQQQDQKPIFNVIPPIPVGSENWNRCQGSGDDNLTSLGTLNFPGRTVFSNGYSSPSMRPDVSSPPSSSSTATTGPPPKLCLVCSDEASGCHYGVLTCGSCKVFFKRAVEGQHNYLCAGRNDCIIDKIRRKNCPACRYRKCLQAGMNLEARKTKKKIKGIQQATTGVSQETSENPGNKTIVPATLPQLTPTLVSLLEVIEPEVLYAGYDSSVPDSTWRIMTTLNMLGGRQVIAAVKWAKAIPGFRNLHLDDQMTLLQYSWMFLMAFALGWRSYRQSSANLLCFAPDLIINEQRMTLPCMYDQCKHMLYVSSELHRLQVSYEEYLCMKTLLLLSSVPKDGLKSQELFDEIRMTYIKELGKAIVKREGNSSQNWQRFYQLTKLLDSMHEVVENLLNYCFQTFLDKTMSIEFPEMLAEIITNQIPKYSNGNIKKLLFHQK
Sequence of Cytochrome P450 2D6 (Homo sapiens) (P10635 whole entry, looked up): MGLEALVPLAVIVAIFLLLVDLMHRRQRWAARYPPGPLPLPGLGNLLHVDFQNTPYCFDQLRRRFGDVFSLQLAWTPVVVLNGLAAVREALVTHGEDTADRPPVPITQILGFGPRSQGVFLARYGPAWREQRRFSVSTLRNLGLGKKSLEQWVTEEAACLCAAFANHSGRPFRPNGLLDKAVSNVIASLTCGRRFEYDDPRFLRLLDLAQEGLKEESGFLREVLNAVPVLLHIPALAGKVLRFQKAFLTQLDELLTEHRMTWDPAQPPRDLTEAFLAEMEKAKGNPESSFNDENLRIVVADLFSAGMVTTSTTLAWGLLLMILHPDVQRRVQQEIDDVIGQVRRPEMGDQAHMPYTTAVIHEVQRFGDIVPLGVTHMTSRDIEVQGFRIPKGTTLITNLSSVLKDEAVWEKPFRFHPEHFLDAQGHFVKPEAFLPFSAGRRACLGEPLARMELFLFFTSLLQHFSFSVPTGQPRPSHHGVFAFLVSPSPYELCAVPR
Sequence of 3',5'-cyclic-AMP phosphodiesterase 4B (Homo sapiens) (Q07343 whole entry, looked up): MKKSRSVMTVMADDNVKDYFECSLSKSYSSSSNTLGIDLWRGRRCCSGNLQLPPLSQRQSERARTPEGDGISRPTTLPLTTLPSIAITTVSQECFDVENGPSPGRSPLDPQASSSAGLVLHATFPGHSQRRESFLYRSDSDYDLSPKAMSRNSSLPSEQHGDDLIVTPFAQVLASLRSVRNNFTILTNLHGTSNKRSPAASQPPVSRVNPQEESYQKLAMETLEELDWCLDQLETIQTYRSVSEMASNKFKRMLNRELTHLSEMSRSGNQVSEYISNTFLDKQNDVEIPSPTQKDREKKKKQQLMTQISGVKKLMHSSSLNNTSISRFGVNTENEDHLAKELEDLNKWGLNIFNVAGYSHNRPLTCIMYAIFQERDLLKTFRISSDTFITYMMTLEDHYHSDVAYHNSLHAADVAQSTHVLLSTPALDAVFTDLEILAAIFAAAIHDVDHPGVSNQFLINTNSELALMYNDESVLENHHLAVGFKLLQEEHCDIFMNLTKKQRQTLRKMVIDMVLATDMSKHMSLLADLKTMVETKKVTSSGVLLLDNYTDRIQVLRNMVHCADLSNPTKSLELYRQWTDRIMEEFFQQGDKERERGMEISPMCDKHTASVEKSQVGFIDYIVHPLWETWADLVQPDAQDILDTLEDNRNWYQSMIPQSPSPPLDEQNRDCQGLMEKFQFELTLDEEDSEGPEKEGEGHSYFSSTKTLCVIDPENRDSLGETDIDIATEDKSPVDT
Sequence of Cytochrome P450 1A2 (Homo sapiens) (P05177 whole entry, looked up): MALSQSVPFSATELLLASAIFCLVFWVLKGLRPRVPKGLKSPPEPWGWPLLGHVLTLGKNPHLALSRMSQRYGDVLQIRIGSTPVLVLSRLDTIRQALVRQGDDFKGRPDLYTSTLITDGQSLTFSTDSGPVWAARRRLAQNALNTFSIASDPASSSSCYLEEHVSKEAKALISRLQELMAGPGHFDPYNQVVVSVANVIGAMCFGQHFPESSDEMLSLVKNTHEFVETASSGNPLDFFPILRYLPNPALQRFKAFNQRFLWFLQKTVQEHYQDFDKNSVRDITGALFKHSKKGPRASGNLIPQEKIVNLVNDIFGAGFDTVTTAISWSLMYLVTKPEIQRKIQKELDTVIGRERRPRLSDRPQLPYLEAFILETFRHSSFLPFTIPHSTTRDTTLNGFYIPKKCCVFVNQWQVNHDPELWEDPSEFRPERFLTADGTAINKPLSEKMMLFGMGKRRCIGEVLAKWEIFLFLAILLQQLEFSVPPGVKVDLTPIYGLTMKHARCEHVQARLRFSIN

Regarding `CC(C)[C@@H](CC(=O)N[C@@H]1CCNC[C@H]1C(=O)N[C@H](CC(=O)N[C@@H](CCC(=O)O)CC(=O)O)Cc1ccccc1)NC(=O)C[C@H](Cc1ccccc1)NC(=O)[C@@H]1CNCC[C@H]1N`, the Potency in assay [1] was 15.8 µM (active); in assay [2], > 46 µM. Moreover, the Potency entry in assay [3], in assay [4], in assay [5], in assay [6] and in assay [7] was “inactive” throughout.
In the case of `CC(C)[C@@H](CC(=O)N[C@@H]1CCCC[C@H]1C(=O)N[C@H](CC(=O)N[C@@H](CCC(=O)O)CC(=O)O)Cc1c[nH]c2ccccc12)NC(=O)C[C@H](Cc1ccccc1)NC(=O)[C@@H]1CNCC[C@H]1N`, the Potency result in assay [1], in assay [3], in assay [4], in assay [5], in assay [6] and in assay [7] was “inactive” each time. For the same compound, in assay [2], the Potency is > 46 µM.
Consider `CC(C)[C@@H](CC(=O)N[C@@H]1CCCC[C@H]1C(=O)N[C@H](CC(=O)N[C@@H](CCC(=O)O)CC(=O)O)Cc1c[nH]c2ccccc12)NC(=O)C[C@H](CO)NC(=O)[C@@H]1CCCC[C@H]1N`, for which the Potency entry in assay [1], in assay [3], in assay [4], in assay [5], in assay [6] and in assay [7] was “inactive” each time. Besides, the Potency in assay [2] is > 46 µM.
As for `CC(C)C[C@@H](CC(=O)N[C@@H](CCCN)CC(=O)N[C@@H]1CCCC[C@H]1C(=O)N[C@H](CC(=O)N[C@@H](CCC(=O)O)CC(=O)O)Cc1c[nH]c2ccccc12)NC(=O)[C@@H]1CNCC[C@H]1N`, the Potency entry in assay [1], in assay [3], in assay [4], in assay [5], in assay [6] and in assay [7] was “inactive” each time. Further, the Potency in assay [2] was > 46 µM.
As to `CC(C)C[C@@H](CC(=O)N[C@@H](CCCN)CC(=O)N[C@@H]1CCCC[C@H]1C(=O)N[C@H](CC(=O)N[C@@H](CCC(=O)O)CC(=O)O)CC(C)C)NC(=O)[C@@H]1CCCC[C@H]1N`, the Potency result in assay [1], in assay [4], in assay [5], in assay [6] and in assay [7] was “inactive” throughout. The Potency in assay [2] is > 46 µM.
As for `CC(C)[C@@H](CC(=O)N[C@@H]1CCNC[C@H]1C(=O)N[C@H](CC(=O)N[C@@H](CCC(=O)O)CC(=O)O)Cc1ccccc1)NC(=O)C[C@H](CO)NC(=O)[C@@H]1CNCC[C@H]1N`, the Potency entry in assay [1], in assay [4] and in assay [6] was “inactive” throughout. The Potency in assay [2] is > 46 µM.
For the compound `NCCC[C@@H](CC(=O)N[C@@H]1CCNC[C@H]1C(=O)N[C@H](CC(=O)N[C@@H](CCC(=O)O)CC(=O)O)Cc1c[nH]c2ccccc12)NC(=O)C[C@H](Cc1ccccc1)NC(=O)[C@@H]1CNCC[C@H]1N`, the Potency in assay [1] was 31.6 µM (active); in assay [2] it was > 46 µM. The Potency entry in assay [4], in assay [5] and in assay [6] was “inactive” each time.
On to `CC(C)C[C@@H](CC(=O)N[C@@H](CCC(=O)O)CC(=O)O)NC(=O)[C@@H]1CNCC[C@H]1NC(=O)C[C@@H](NC(=O)C[C@H](Cc1c[nH]c2ccccc12)NC(=O)[C@@H]1CNCC[C@H]1N)C(C)C`, for which the Potency entry in assay [1], in assay [4], in assay [5], in assay [6] and in assay [7] was “inactive” in each case. In addition, the Potency in assay [2] was > 46 µM.
`CC(C)C[C@@H](CC(=O)N[C@@H](CCC(=O)O)CC(=O)O)NC(=O)[C@@H]1CCCC[C@H]1NC(=O)C[C@H](CCCN)NC(=O)C[C@H](CO)NC(=O)[C@@H]1CCCC[C@H]1N`: the Potency result in assay [1], in assay [4], in assay [5], in assay [6] and in assay [7] was “inactive” throughout. Further, the Potency in assay [2] was > 46 µM.
For `CC(C)C[C@@H](CC(=O)N[C@@H](CCCN)CC(=O)N[C@@H]1CCNC[C@H]1C(=O)N[C@H](CC(=O)N[C@@H](CCC(=O)O)CC(=O)O)Cc1c[nH]c2ccccc12)NC(=O)[C@@H]1CCCC[C@H]1N`, the Potency entry in assay [1], in assay [3], in assay [4], in assay [6] and in assay [7] was “inactive” each time. Moreover, in assay [2], the Potency was > 46 µM.
For the compound `CC(C)C[C@@H](CC(=O)N[C@@H](CCC(=O)O)CC(=O)O)NC(=O)[C@@H]1CNCC[C@H]1NC(=O)C[C@@H](NC(=O)C[C@H](Cc1ccccc1)NC(=O)[C@@H]1CNCC[C@H]1N)C(C)C`, the Potency in assay [1] is 31.6 µM (active); in assay [2], > 46 µM. Also, the Potency entry in assay [3], in assay [5], in assay [6] and in assay [7] was “inactive” throughout.
With `CC(C)C[C@@H](CC(=O)N[C@@H](CCC(=O)O)CC(=O)O)NC(=O)[C@@H]1CCCC[C@H]1NC(=O)C[C@@H](NC(=O)C[C@H](CO)NC(=O)[C@@H]1CNCC[C@H]1N)C(C)C`, the Potency result in assay [1], in assay [3], in assay [4], in assay [6] and in assay [7] was “inactive” throughout. The Potency in assay [2] is > 46 µM.
With `CC(C)[C@@H](CC(=O)N[C@@H]1CCCC[C@H]1C(=O)N[C@H](CC(=O)N[C@@H](CCC(=O)O)CC(=O)O)Cc1c[nH]c2ccccc12)NC(=O)C[C@H](Cc1c[nH]c2ccccc12)NC(=O)[C@@H]1CNCC[C@H]1N`, the Potency result in assay [1], in assay [4], in assay [5] and in assay [6] was “inactive” in each case. Also, the Potency in assay [2] is > 46 µM.
With `NCCC[C@@H](CC(=O)N[C@@H]1CCNC[C@H]1C(=O)N[C@H](CC(=O)N[C@@H](CCC(=O)O)CC(=O)O)Cc1c[nH]c2ccccc12)NC(=O)C[C@H](CO)NC(=O)[C@@H]1CNCC[C@H]1N`, the Potency result in assay [1], in assay [3], in assay [6] and in assay [7] was “inactive” throughout. Further, the Potency in assay [2] is > 46 µM.
In the case of `NCCC[C@@H](CC(=O)N[C@@H]1CCCC[C@H]1C(=O)N[C@H](CC(=O)N[C@@H](CCC(=O)O)CC(=O)O)Cc1ccccc1)NC(=O)C[C@H](CO)NC(=O)[C@@H]1CNCC[C@H]1N`, the Potency entry in assay [1], in assay [3] and in assay [6] was “inactive” in each case. The Potency in assay [2] was > 46 µM.
With `COC(=O)[C@@]1(Cc2ccc(F)cc2)[C@H]2c3cc(C(=O)N(C)C)n(Cc4cc(F)c(F)c(F)c4)c3C[C@H]2CN1C(=O)c1ccccc1`, the Potency entry in assay [1] and in assay [3] was “inactive” in each case.
`CC(C)C[C@@H](CC(=O)N[C@H](CC(=O)N[C@@H]1CCCC[C@H]1C(=O)N[C@H](CC(=O)N[C@@H](CCC(=O)O)CC(=O)O)Cc1c[nH]c2ccccc12)C(C)C)NC(=O)[C@@H]1CNCC[C@H]1N`: the Potency result in assay [1], in assay [4], in assay [5], in assay [6] and in assay [7] was “inactive” each time. Besides, in assay [2], the Potency was > 46 µM.
